This note sets out measurements from PubChem BioAssay AID493035 (The Scripps Research Institute Molecular Screening Center, 2011).

The campaign covered roughly 2,000 compounds. About 45 (2%) were called active. What follows is part of a selection rich in actives, with near analogues and random picks from the rest. A number with no mark means an inactive call.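 Rule for the calls: active = inhibition above the mean of all tested compounds plus 3 SD (cut at about 49% in these data); inactive = the rest.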

In this assay the target is Perilipin-5 (Homo sapiens) + 1-acylglycerol-3-phosphate O-acyltransferase ABHD5 (Homo sapiens) (UniProt Q00G26+Q8WTS1). Nature of the assay: ABHD5-PLIN5 interaction inhibitors, pilot screen, cell lysate, split luciferase complementation, luminescence, NIH validation set (AID 493035).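 Note: 0% = DMSO only wells while the 100% control is not stated.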 Particulars: split G. princeps luciferase complementation, lysates, 4 h; at 7.9 µM, stronger effect = higher value.
Chain of Perilipin-5 (Homo sapiens) + 1-acylglycerol-3-phosphate O-acyltransferase ABHD5 (Homo sapiens) (Q00G26 whole entry, looked up): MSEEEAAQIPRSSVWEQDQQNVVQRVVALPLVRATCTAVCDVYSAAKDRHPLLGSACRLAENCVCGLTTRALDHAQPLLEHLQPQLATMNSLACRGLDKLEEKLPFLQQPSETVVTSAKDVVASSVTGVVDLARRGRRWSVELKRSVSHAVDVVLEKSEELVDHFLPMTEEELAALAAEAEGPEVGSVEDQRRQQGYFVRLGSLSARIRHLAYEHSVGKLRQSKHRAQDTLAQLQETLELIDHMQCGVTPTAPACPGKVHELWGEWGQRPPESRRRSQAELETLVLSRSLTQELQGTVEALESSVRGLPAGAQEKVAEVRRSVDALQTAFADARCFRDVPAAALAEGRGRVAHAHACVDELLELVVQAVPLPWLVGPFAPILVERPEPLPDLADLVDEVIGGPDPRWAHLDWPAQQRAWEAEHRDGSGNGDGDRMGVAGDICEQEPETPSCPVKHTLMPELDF
Chain of Perilipin-5 (Homo sapiens) + 1-acylglycerol-3-phosphate O-acyltransferase ABHD5 (Homo sapiens) (Q8WTS1 whole entry, looked up): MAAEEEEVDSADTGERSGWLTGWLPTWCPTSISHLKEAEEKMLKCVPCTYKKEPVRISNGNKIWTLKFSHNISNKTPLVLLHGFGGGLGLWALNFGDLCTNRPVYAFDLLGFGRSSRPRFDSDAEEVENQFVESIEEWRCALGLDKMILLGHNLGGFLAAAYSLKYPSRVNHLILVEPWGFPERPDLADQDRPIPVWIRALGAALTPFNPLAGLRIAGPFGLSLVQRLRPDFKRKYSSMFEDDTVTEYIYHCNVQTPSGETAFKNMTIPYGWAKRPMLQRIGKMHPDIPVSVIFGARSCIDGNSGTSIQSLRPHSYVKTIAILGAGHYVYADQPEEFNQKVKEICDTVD
Broadly, the inhibition is the change of the read-out against control, counted positive when it falls. `N#C/C(=C/c1ccccc1)C(=O)NCc1ccccc1`: the inhibition was 62.6% (active).
On to `COc1ccc(C2=C(CN(C)C)C(c3ccccc3)c3ccccc3O2)cc1` (stereo unspecified), for which the inhibition was 1.13%.
Turning to `Cc1ccc(S(=O)(=O)n2ccnc2)cc1C`, the inhibition was -3.74%.
Consider `COc1ccccc1C(=O)Oc1ccc2c(c1)O/C(=C\c1ccncc1)C2=O`, for which the inhibition was 35.9%.
Take `CC(C)OC(=O)CC1C(=O)NCCN1C(=S)NC(=O)c1cccs1` (stereo unspecified): the inhibition is -6.51%.
The figure for `COC(=O)c1cc(-c2ccc(C)o2)nc2ccccc12` is 72.8% (active).
As for `Cc1cc(C)c(NC(=O)NC(=O)C(Cl)(Cl)Cl)c(C)c1`, the inhibition is -18.5%.
Regarding `O=C(NCCO)c1ccc2[nH]c3ccccc3c2c1`, the inhibition is -4.84%.
The same measure for `COc1cccc2cc(-c3ccccc3)c(=O)oc12`: -4.71%; for `CC(C)CCOCC(=O)Nc1cccc(C(=O)O)c1`: -0.57%; for `COc1cc(OC)c2c(C)c(Cl)c(=O)oc2c1`: -6.84%.
For `Cc1ccc(S(=O)(=O)N[C@@H](Cc2ccccc2)C(=O)CCl)cc1`, the inhibition is 84.4% (active).
On to `Cn1cc(/C=C/C(=O)c2ccccc2)c2ccccc21`, for which the inhibition is 13.7%.
The same measure for `COc1ccc(C(=O)Nc2ccccc2C(=O)NCCCn2ccnc2)cc1`: -6.29%; for `O=c1c(-c2ccc3c(c2)OCCO3)coc2cc(OC3OC(CO)C(O)C(O)C3O)ccc12` (stereo unspecified): -6.25%.
The figure for `CC1(C)c2ccccc2N2CC(=O)NC21/C=C/c1ccco1` (stereo unspecified) is 50.2% (active); for `CC(=O)CCc1oc2ccccc2c1-c1ccccc1` it is -0.95%.
Take `CCOc1ccc(N2C(=O)CNC2=S)cc1`: the inhibition was -13.8%.
As to `COc1ccc(/C=C\C(=O)c2c(O)ccc3c(C)cc(=O)oc23)cc1OC`, the inhibition is 59.1% (active).
The same measure for `CCOC(=O)C1=C(C)NC(C)=C(C(=O)OC)C1c1cccc([N+](=O)[O-])c1` (stereo unspecified): 3.99%; for `COc1ccc(CN(CCC(c2ccccc2)c2ccc(OC(C)C)cc2)C(=O)CCl)cc1OC` (stereo unspecified): 67% (active).
With `CCn1c2ccccc2c2cc(CC(N)=O)ccc21`, the inhibition was -7.62%.
The figure for `CC(CCc1ccccc1)NC(=O)/C=C/c1ccccc1` (stereo unspecified) is 0.97%.
With `COc1ccc2nc(C)cc(Nc3ccccc3O)c2c1`, the inhibition is -5.57%.
The same measure for `COc1ccc(C(=O)Oc2ccc3c(C)cc(=O)oc3c2C(C)=O)cc1`: 2.94%; for `COc1ccc(/C=C/C(=O)Nc2ccccc2C(=O)O)cc1OC`: -12.4%; for `Nc1cc(-c2ccncc2)c[nH]c1=O`: 75.3% (active).
In the case of `O=C(Nc1ccc(Oc2c(F)c(F)c(F)c(F)c2F)cc1)OC1CCN2Cc3ccccc3N=C12` (stereo unspecified), the inhibition is 69.3% (active).
Regarding `CN(C)CCCN1c2ccccc2Sc2ccccc21`, the inhibition is -13%.
Take `COc1ccc(C2=NOC(COc3ccc4c(C)cc(=O)oc4c3)C2)c(OC)c1` (stereo unspecified): the inhibition was 27.1%.
With `Nc1ccc(-c2nc3ncccc3o2)c(Cl)c1`, the inhibition is -10.8%.
Consider `CC(=O)OC(CC(=O)O)C[N+](C)(C)C` (stereo unspecified), for which the inhibition is -14.8%.
As for `O=C(O)C1[C@H]2C(=O)N(C3CCCC3)C[C@]23C=C[C@H]1O3` (stereo partly specified), the inhibition was -13.3%.
Regarding `COc1ccccc1CCn1cnc2c3cc(C)ccc3n(C)c2c1=O`, the inhibition is 12.2%.
The figure for `COc1ccc(C(=O)COc2ccc(F)cc2)c(O)c1` is -6.5%.
Consider `CSCCC(NC(C)=O)C(=O)Oc1ccc2c3c(c(=O)oc2c1)CCCC3` (stereo unspecified), for which the inhibition was 1.97%.
The figure for `O=C(c1cccnc1)N1N=C(C2CC2)CC1(O)C(F)(F)F` (stereo unspecified) is 2.77%; for `CC(=Nc1ccccc1)C1=C(O)CCCC1=O` it is 0.34%; for `CSCCC(NC(=O)OC(C)(C)C)C(=O)Oc1ccc2c(=O)c(-c3ccc4c(c3)OCCO4)coc2c1` (stereo unspecified) it is 69.1% (active).
The figure for `COC(=O)c1ccc(=O)n(Cc2ccco2)c1` is 18.6%; for `O=C(O)c1ccc(C(=O)C(=O)c2ccccc2)cc1` it is -3.75%.
The same measure for `COc1ccc(CN2CCCCC2C(=O)Nc2ccc(OC)c(OCC(C)C)c2)cc1OC` (stereo unspecified): -8.58%.
Take `Cc1nonc1CN(C)C(=O)c1ccc(OC2CCN(C(=O)c3cccnc3)CC2)cc1`: the inhibition is 2.15%.
For the compound `O=C(/C=C/c1ccc2c(c1)OCO2)c1ccccn1`, the inhibition is 55.7% (active).
The same measure for `O=C(c1ccc(Cl)cc1)C1CCCN(C(=O)/C=C/c2ccccn2)C1` (stereo unspecified): 8.56%; for `O=C(NO)c1ccccc1O`: -11.8%; for `CC1=CC(C)(C)N2C(=O)C3(NCCc4c3[nH]c3ccccc43)c3cc(C)cc1c32` (stereo unspecified): -1.07%.
The figure for `Nc1ccc2cn[nH]c2c1` is -10.6%; for `COc1ccc(CCn2c(C)nc3c(c(=O)c4ccccc4n3C)c2=O)cc1` it is 11%; for `COc1ccc(-c2cc(C(=O)N3CCOCC3)c3cc(C)ccc3n2)cc1` it is -3.27%.
`Cc1ccccc1OCCSc1nc2ncnc(N)c2[nH]1`: the inhibition was -10.3%.
The same measure for `O=C(O)Cc1ccc(O)c(F)c1`: -5.48%; for `OC[C@@H](O)[C@@H](O[C@H]1O[C@H](CO)[C@@H](O)[C@H](O)[C@H]1O)[C@H](O)[C@@H](O)CO`: -8.59%.
The figure for `COc1ccc(C2C(=O)c3ccccc3C2=O)cc1` is -1.24%; for `CN1/C(=C\C=Nc2ccccc2)C(C)(C)c2ccccc21` it is 14.1%; for `C[C@]12CC[C@@H]3c4ccc(O)cc4C(=O)C[C@H]3[C@@H]1CC[C@@H]2O` it is 9.16%.
Consider `Cc1[nH]c2ccccc2c1/C=C/c1nc2ccccc2c(=O)n1CCO`, for which the inhibition is 8.95%.
The same measure for `O=C(/C=C/c1ccccc1)NC(=O)c1ccccc1O`: 12.7%; for `COc1ccc(/C=C2\CC/C(=C\c3ccc(OC)c(OC)c3)C2=O)cc1OC`: 72.8% (active); for `Cc1ccc(C(=O)O)cc1NC(=O)c1cccs1`: -5.26%.
The same measure for `CC(C)C[C@H](NC(=O)[C@@H]1Cc2ccccc2CN1C(=O)OC(C)(C)C)C(=O)NCC1CCC(C(=O)O)CC1` (stereo partly specified): -1.68%; for `O=C(Nc1ncc2c(n1)CC(c1ccco1)CC2=O)c1ccco1` (stereo unspecified): 0.31%.
Consider `COc1ccc2cc[nH]c2c1`, for which the inhibition is 5.24%.
`COc1ccccc1C(CCN(Cc1ccccc1)C(C)=O)c1ccco1` (stereo unspecified): the inhibition is 7.01%.
The figure for `CNS(=O)(=O)c1ccc(C)cc1` is -16.6%; for `O=C1CCCCCN1Cc1ccccc1` it is 9.82%.
Turning to `CCNC(=O)C12CCC(C)(C(=O)O1)C2(C)C` (stereo unspecified), the inhibition is -5.33%.
The figure for `Cc1ccc(CSCC(=O)NCCCN2CCOCC2)cc1` is 2.33%; for `CCN(CC)C(=S)SSC(=S)N(CC)CC` it is 95.2% (active); for `COc1ccc(C2CC(c3c(O)cc(C)oc3=O)=NCCS2)c(OC)c1` (stereo unspecified) it is 22.5%.
As to `COc1ccc2oc(=O)c(C(=O)Nc3ccccc3-c3ccccc3)cc2c1`, the inhibition was -5.51%.
The figure for `O=C(O)CCCCCCNC(=O)c1cncc(O)c1` is -6.1%.
The figure for `CCCCc1oc2ccccc2c1C(=O)c1cc(I)c(OCCN(CC)CC)c(I)c1` is -3.91%; for `CCN(CC)C(=O)c1sc(NC(=O)c2c(OC)cccc2OC)c(C#N)c1C` it is -4.18%.
The figure for `Cc1cccc(C(=O)c2cccc(C)c2)c1` is -8.84%; for `CC12CCC(C(=O)N3CCc4ccccc43)(CC1=O)C2(C)C` (stereo unspecified) it is -4.02%; for `CC(=O)N(CCC(Cc1ccccc1)c1ccco1)Cc1ccco1` (stereo unspecified) it is 39.1%.
Turning to `O=C(COc1ccc2c(-c3ccccc3)cc(=O)oc2c1)NCc1cccs1`, the inhibition was 9.91%.
The same measure for `COc1cccc(OCC(O)CO)c1` (stereo unspecified): -6.51%; for `Cc1ccc(S(=O)(=O)NC(=O)Nc2cc(C)ccc2F)cc1`: -7.32%.
On to `Cc1ccc2c(c1)C(O)(CC(=O)/C=C/C=C/c1ccccc1)C(=O)N2` (stereo unspecified), for which the inhibition was 24.3%.
The figure for `CCn1cc(CN2N=C(C)CC2c2ccccc2)c(C)n1` (stereo unspecified) is 2.34%; for `COc1c(C)cc(C(=O)C2CCCN(Cc3ccc(Oc4ncccn4)cc3)C2)cc1C` (stereo unspecified) it is -0.46%.
Regarding `CC1(c2ccccc2)CC(C)(C)N2C(=O)C(=O)c3cccc1c32` (stereo unspecified), the inhibition was 59.8% (active).
For `COCCOC(=O)C1=C(N)OC2=C(C(=O)CCC2)C1c1cccnc1` (stereo unspecified), the inhibition was 0.01%.
For the compound `Cn1c(=O)oc2cc(S(=O)(=O)N3CCc4ccccc4C3)ccc21`, the inhibition is -0.05%.
The same measure for `COc1cc(/C=C(\C#N)C(=O)N2CCc3ccccc32)ccc1O`: 50.3% (active); for `CC(C)=CC/C=C1\CCC(C(=O)O)C(C(=O)O)C1` (stereo unspecified): 1.14%; for `O=C(/C=C/c1ccco1)N1CCN(c2ccccc2)CC1`: 2.96%.
The same measure for `COc1ccccc1C(O)c1nccn1C` (stereo unspecified): -0.96%.
Take `CC(C)[C@H](NC(=O)[C@@H]1CSCN1C(=O)OC(C)(C)C)C(=O)NCC1CCC(C(=O)O)CC1` (stereo partly specified): the inhibition is -18.6%.
Take `CC12COC3(C(=O)Nc4ccc(F)cc4)CC1CCC32C` (stereo unspecified): the inhibition was -5.49%.
The figure for `COc1cc(C2Nc3ccccc3NC3=C2C(=O)CC(c2ccc(OC)c(OC)c2)C3)ccc1O` (stereo unspecified) is 1.84%.
Consider `O=C(COc1ccc2ccc(=O)oc2c1)c1ccccc1`, for which the inhibition was -3.28%.
As to `O=C(/C=C/c1ccc2c(c1)OCO2)NCc1ccc(F)cc1`, the inhibition was 1.71%.
The figure for `COc1ccc(/C=C/C(=O)c2cc3cccc(OC)c3oc2=O)cc1` is 69.5% (active); for `O=C(/C=C/c1ccc2c(c1)OCCCO2)c1ccc2ccccc2c1O` it is 26.6%; for `COc1ccc2cc(-c3nc4ccccc4n3C)c(=O)oc2c1` it is -5.19%.
The same measure for `O=C(CCCCCCCC(=O)c1ccccc1)c1ccccc1`: -4.5%.
Turning to `O=C(CN1CC[n+]2c(-c3cccs3)csc21)c1ccc(Br)cc1`, the inhibition is 51.8% (active).
Take `CC12CCCCN1CCCc1c2[nH]c2ccccc12` (stereo unspecified): the inhibition was 6.67%.
Turning to `CC(=O)N/C(=C/c1ccc2c(c1)OCO2)C(=O)NCCO`, the inhibition is 2.23%.
On to `O=C(O)/C=C/c1cccc(OCc2ccccc2)c1`, for which the inhibition is -15.3%.
The figure for `COc1ccc(C(=O)Nc2ccccc2C(=O)NC(Cc2c[nH]c3ccccc23)C(=O)O)cc1` (stereo unspecified) is 1.79%; for `O=C1C=CC(=O)C(C2=C3C(=O)N(CCc4ccccc4)CC(=O)N3CCC2)=C1` it is 74.5% (active).
The figure for `O=C(O)C1CCN(C(=O)COc2ccc3c4c(c(=O)oc3c2)CCC4)CC1` is -5.81%; for `COc1ccc(C(=O)/C=C/c2ccc(OC(=O)c3cc(OC)c(OC)c(OC)c3)cc2)cc1` it is 40.8%.
As for `CCc1cc(=O)oc2cc3occ(-c4ccc(OC)c(F)c4)c3cc12`, the inhibition was 14.2%.
The same measure for `CCOc1ccc(CC2c3cc(OCC)c(OCC)cc3CCN2C(=O)CN2CCN(C)CC2)cc1OCC` (stereo unspecified): -0.88%; for `CC(=O)OCC1OC(n2ccc(=O)[nH]c2=O)C(O)C1O` (stereo unspecified): -2.69%.
The same measure for `COc1ccc([C@H]2[C@H](C(=O)OC(C)(C)C)N3N=Cc4ccccc4C3C23C(=O)c2ccccc2C3=O)cc1OC` (stereo partly specified): 0.07%.
